# From PubChem BioAssay (Tox21)
# Values joined by “and” are separate entries in the source; they are usually repeats but may differ in a detail not shown here. Identical values can stand only once. Inconclusive results are not listed. Active and inactive are the calls of the source. Unless noted, the call rests on the fitted dose curve; in most records, active means well fitted curve in the direction sought with a large enough effect in the repeat runs; inconclusive means weak or mixed curves; inactive means no such curve, though single readings can be large; an effect the other way counts as inactive or inconclusive.
# Experiments:
# [1] = qHTS assay for identifying genotoxic compounds that show differential cytotoxicity against isogenic chicken DT40 cell lines with known DNA damage response pathways - wild type cell line (AID 743012); further: nearly all actives have a fitted effect of over 60% in size; further: potency means the concentration at half of the fitted maximal effect
# Procedure, shortened: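 Viability of DNA repair-proficient chicken DT40 cells was assessed by CellTiter-Glo luminescence following 40 h compound exposure at 37 C/5% CO2.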
# [2] = qHTS assay for identifying genotoxic compounds that show differential cytotoxicity against isogenic chicken DT40 cell lines with known DNA damage response pathways - Rev3 mutant cell line (AID 743014); further: nearly all actives have a fitted effect of over 55% in size; further: potency means the concentration at half of the fitted maximal effect
# [3] = qHTS assay for identifying genotoxic compounds that show differential cytotoxicity against isogenic chicken DT40 cell lines with known DNA damage response pathways - Rad54/Ku70 mutant cell line (AID 743015); further: nearly all actives have a fitted effect of over 60% in size; further: potency means the concentration at half of the fitted maximal effect
# [4] = qHTS assay to identify small molecule antagonists of the androgen receptor (AR) signaling pathway - cell viability counter screen (AID 743033; further: nearly all actives have a fitted effect of over 45% in size; further: potency means the concentration at half of the fitted maximal effect)
# [5] = qHTS assay to identify small molecule antagonists of the thyroid receptor (TR) signaling pathway - cell viability counter screen (AID 743064); further: potency means the concentration at half of the fitted maximal effect; nearly all actives have a fitted effect of over 50% in size
# Procedure, shortened: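 In rat pituitary GH3.TRE-Luc reporter cells co-exposed to compound and 1 nM T3 for 23.5 h, cytotoxicity was assessed with CellTiter-Fluor in the same wells, read by fluorescence.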
# [6] = qHTS assay to identify small molecule antagonists of the thyroid receptor (TR) signaling pathway (AID 743065); further: potency means the concentration at half of the fitted maximal effect; nearly all actives have a fitted effect of over 55% in size
# Procedure, shortened: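 GH3.TRE-Luc rat pituitary cells carrying two TR response elements driving luciferase were plated for 4 h, given compound plus 1 nM T3 (final), and incubated 23.5 h at 37 C. ONE-Glo luminescence measured reporter inhibition; CellTiter-Fluor fluorescence tracked cytotoxicity.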
# Aromatase (Homo sapiens) = Aromatase (Homo sapiens) (UniProt P11511); assay: qHTS assay to identify aromatase inhibitors (AID 743083); further: nearly all actives have a fitted effect of over 55% in size; further: potency means the concentration at half of the fitted maximal effect
# [7] = qHTS assay to identify aromatase inhibitors - cell viability counter screen (AID 743084);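 further: cells stimulated with testosterone during compound exposure; nearly all actives have a fitted effect of over 55% in size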; further: potency means the concentration at half of the fitted maximal effect
# [8] = qHTS assay to identify small molecule antagonists of the androgen receptor (AR) signaling pathway using the MDA cell line - cell viability counter screen (AID 743041; further: nearly all actives have a fitted effect of over 45% in size; further: potency means the concentration at half of the fitted maximal effect)
# Procedure, shortened: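 In this qHTS counter assay, fluorescence intensity after CellTiter-Fluor addition indicated viability of MDA-kb2 AR-luc cells given compounds and R1881 for 16 h at 37C.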
# [9] = qHTS assay to identify small molecule antagonists of the estrogen receptor alpha (ER-alpha) signaling pathway - cell viability counter screen (AID 743074; calls by dose curve;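 further: HEK293 cells carrying ER-alpha-UAS-bla reporter stimulated with 17beta-estradiol; nearly all actives have a fitted effect of over 45% in size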; further: potency means the concentration at half of the fitted maximal effect)
# [10] = qHTS assay to identify small molecule antagonists of the estrogen receptor alpha (ER-alpha) signaling pathway using the BG1 cell line - cell viability counter screen (AID 743081);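 further: compound given together with 17beta-estradiol as the ER stimulus; series mostly up to about 70 µM; nearly all actives have a fitted effect of over 45% in size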
# [11] = target: Estrogen receptor (Homo sapiens) (UniProt P03372); assay: qHTS assay to identify small molecule agonists of the estrogen receptor alpha (ER-alpha) signaling pathway (AID 743075; calls by dose curve;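 further: HEK293 GripTite cells with ER-alpha and UAS-driven beta-lactamase reporter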)
# [12] = qHTS assay to identify small molecule antagonists of the estrogen receptor alpha (ER-alpha) signaling pathway using the BG1 cell line (AID 743080; calls by dose curve;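 further: BG1 cells stimulated with 17beta-estradiol alongside compound; potency means the concentration at half of the fitted maximal effect; nearly all actives have a fitted effect of over 25% in size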)
# Procedure, shortened: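 Endogenous full-length ER-alpha in BG1-Luc-4E2 cells drives a stably integrated 4×ERE luciferase gene; compounds were tested against 17beta-estradiol over 21.5 h, with luminescence and multiplexed viability fluorescence recorded.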
# [13] = target: Androgen receptor (Homo sapiens) (UniProt P10275); assay: qHTS assay to identify small molecule agonists of the androgen receptor (AR) signaling pathway (AID 743036; active means well fitted activation curve with a large enough effect in the signal ratio in the repeat runs, with a control signal flat, not every such curve was filed as active; the % refers to the signal ratio; further: potency means the concentration at half of the fitted maximal effect)
# Procedure, shortened: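 Cell-based FRET reporter assay: HEK293 line with a UAS-beta-lactamase construct, compounds added in DMSO, 16 h exposure at 37C, then 2 h substrate step at room temperature and fluorescence intensity read.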
# [14] = target: Androgen receptor (Homo sapiens) (UniProt P10275); assay: qHTS assay to identify small molecule agonists of the androgen receptor (AR) signaling pathway using the MDA cell line (AID 743040; further: nearly all actives have a fitted effect of over 20% in size; further: potency means the concentration at half of the fitted maximal effect)
# Procedure, shortened: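 Cell-based luciferase reporter: MDA-kb2, MMTV promoter (AR + GR response elements). 16 h compound exposure at 37C; ONE-Glo, 30 min RT, luminescence.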
# [15] = target: Androgen receptor (Homo sapiens) (UniProt P10275); assay: qHTS assay to identify small molecule antagonists of the androgen receptor (AR) signaling pathway using the MDA cell line (AID 743042; further: nearly all actives have a fitted effect of over 55% in size; further: potency means the concentration at half of the fitted maximal effect)
# Procedure, shortened: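 MDA-kb2 cells (human breast carcinoma, stably carrying an MMTV-luciferase reporter responsive to AR and GR) were plated at 3,000 cells/well and preincubated 5 hr at 37C, then given compound plus R1881 agonist for 16 h. ONE-Glo luminescence was read.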
# [16] = tested on: thyroid hormone receptor (rat, GH3 cells); assay: qHTS assay to identify small molecule agonists of the thyroid receptor (TR) signaling pathway (AID 743066; calls by dose curve)
# Androgen receptor (Homo sapiens), sequence (P10275 whole entry, looked up): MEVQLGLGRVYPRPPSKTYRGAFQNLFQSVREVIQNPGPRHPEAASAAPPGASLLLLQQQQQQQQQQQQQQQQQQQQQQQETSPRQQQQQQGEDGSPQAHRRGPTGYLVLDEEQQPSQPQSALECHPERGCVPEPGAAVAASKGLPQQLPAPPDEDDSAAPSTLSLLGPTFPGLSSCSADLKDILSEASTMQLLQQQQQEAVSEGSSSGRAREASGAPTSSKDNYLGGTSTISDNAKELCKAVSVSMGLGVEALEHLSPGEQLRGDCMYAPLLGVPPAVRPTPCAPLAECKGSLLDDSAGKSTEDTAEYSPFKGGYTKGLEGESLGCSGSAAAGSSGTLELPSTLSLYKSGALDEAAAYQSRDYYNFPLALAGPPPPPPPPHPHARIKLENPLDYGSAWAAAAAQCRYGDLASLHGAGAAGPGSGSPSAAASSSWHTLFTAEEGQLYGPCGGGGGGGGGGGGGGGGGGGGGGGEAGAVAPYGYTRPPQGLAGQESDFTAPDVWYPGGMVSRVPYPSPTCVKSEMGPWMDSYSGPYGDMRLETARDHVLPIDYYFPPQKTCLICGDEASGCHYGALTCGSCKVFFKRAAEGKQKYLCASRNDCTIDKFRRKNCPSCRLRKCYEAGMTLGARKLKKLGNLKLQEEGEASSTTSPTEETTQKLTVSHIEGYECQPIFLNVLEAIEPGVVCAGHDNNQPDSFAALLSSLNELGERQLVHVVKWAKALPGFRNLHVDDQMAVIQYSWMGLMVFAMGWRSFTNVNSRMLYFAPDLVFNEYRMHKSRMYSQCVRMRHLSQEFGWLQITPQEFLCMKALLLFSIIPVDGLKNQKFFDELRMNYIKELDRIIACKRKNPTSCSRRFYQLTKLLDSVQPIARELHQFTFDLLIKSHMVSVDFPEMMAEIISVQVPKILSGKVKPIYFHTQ
# Aromatase (Homo sapiens), sequence (P11511 whole entry, looked up): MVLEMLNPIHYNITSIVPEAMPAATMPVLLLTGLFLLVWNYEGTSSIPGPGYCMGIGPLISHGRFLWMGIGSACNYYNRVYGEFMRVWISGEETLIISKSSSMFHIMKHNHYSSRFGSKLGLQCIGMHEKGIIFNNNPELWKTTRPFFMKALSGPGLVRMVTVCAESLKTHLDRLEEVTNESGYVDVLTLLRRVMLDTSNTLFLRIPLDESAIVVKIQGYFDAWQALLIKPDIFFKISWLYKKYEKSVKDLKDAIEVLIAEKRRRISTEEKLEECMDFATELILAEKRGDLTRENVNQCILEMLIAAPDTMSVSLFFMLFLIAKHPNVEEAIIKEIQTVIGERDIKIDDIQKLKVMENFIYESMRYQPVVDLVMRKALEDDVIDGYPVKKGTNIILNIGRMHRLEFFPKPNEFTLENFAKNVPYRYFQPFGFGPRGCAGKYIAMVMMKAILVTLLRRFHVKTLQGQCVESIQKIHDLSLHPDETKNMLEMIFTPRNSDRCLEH
# Estrogen receptor (Homo sapiens), sequence (P03372 whole entry, looked up): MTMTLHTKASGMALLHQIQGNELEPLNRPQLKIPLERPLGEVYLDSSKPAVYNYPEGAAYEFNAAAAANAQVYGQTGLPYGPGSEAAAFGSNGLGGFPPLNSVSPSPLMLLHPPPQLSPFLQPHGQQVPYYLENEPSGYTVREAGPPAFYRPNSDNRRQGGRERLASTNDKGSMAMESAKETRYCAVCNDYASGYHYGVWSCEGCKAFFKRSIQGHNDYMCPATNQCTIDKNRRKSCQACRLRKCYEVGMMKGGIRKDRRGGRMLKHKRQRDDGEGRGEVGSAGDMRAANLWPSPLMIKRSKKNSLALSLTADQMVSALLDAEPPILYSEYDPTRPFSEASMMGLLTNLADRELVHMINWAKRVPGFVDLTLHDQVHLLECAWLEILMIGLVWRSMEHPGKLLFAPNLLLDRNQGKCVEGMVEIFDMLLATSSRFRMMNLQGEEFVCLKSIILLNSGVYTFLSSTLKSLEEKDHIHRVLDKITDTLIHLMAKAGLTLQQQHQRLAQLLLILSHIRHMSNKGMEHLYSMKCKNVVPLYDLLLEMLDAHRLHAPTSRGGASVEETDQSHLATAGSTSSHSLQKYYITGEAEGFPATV
Structure (SMILES),Potency [1],Potency [2],Potency [3],Potency [4],Potency [5],Potency [6],Potency (Aromatase (Homo sapiens)),Potency [7],Potency [8],Potency [9],Potency [10],Potency [11],Potency [12],Potency [13],Potency [14],Potency [15],outcome [16]
CCCOCC(=Nc1ccc(Cl)cc1C(F)(F)F)n1ccnc1,4.32 µM (active),4.32 µM (active),4.32 µM (active),12.3 µM (active),7.69 µM (active),7.69 µM (active),15.3 nM (active),12.2 µM (active),,,,,,,,,
CCCCCCCCCCCCCCCC[N+](C)(C)C,473 nM (active) and 934 nM (active) and 969 nM (active),596 nM (active) and 417 nM (active) and 770 nM (active),841 nM (active) and 1.05 µM (active) and 969 nM (active),21.1 µM (active) and 27.5 µM (active),9.44 µM (active) and 20.9 µM (active) and 13.7 µM (active),,16.8 µM (active) and 11.8 µM (active) and 30.6 µM (active),29.5 µM (active) and 68.6 µM (active),61.1 µM (active),21.3 µM (active) and 4.72 µM (active) and 49 µM (active),inactive,,,,,,
CC(C)C1CCC(Cc2ccc(Cl)cc2)C1(O)Cn1cncn1 (centres undefined),19.1 µM (active),13.5 µM (active),8.55 µM (active),38.5 µM (active),60.5 µM (active),34 µM (active),2410 nM (active),24.1 µM (active),,,,inactive,67.9 µM (active),,,,
C[C@]12Cc3nonc3C[C@@H]1CC[C@@H]1[C@@H]2CC[C@@]2(C)[C@H]1CC[C@]2(C)O,11.9 µM (active),13.3 µM (active),18.8 µM (active),,29.8 µM (active),13.3 µM (active),,inactive,inactive,inactive,inactive,,29.8 µM (active),0.0038 µM (active),0.0019 µM (active),29.8 µM (active),
Oc1ccc(C2(c3ccc(O)cc3)c3ccccc3-c3ccccc32)cc1,68.6 µM (active),43.3 µM (active),54.5 µM (active),54.9 µM (active),27.3 µM (active),15.4 µM (active),,,,,,,,,,,inactive
Oc1c(Br)c(Br)c(Br)c(Br)c1Br,inactive,inactive,inactive,,,,,,inactive,,inactive,inactive,,inactive,inactive,inactive,
CC(=O)OC1(c2ccccc2)CCN(CCc2ccccc2)CC1,4.43 µM (active),4.43 µM (active),4.43 µM (active),inactive,31.4 µM (active),55.8 µM (active),inactive,inactive,,inactive,inactive,,,,,,inactive
Clc1ccc(COC(Cn2ccnc2)c2ccc(Cl)cc2Cl)cc1 (centres undefined),7.5 µM (active) and 20.2 µM (active) and 15.3 µM (active),16.8 µM (active) and 12.8 µM (active) and 9.65 µM (active),10.6 µM (active) and 16.1 µM (active) and 10.8 µM (active),40.7 µM (active) and 38.7 µM (active),13.3 µM (active) and 27.2 µM (active),,531 nM (active) and 255 nM (active) and 68.3 nM (active),33.5 µM (active) and 45.3 µM (active) and 60.9 µM (active),,45.7 µM (active) and 34.5 µM (active),inactive,,23.7 µM (active) and 60.9 µM (active),,,,inactive
